# Compound activity: PubChem BioAssay, National Center for Advancing Translational Sciences (NCATS)
# Shown are actives, neighbours in structure and some others; about 2.3% of the full set was active somewhere.
# Anesthetic bind: candidate novel general anesthetic via apoferritin binding | 350,000 compounds, 0.074% hits | apoferritin/1-aminoanthracene competitive binding, fluorescence | P02791 | AID 485281 | Potency, µM (series often up to 77.5 µM), inactives show at the highest dose activity change, negative = displacement, actives largely listed as inhibitors; also: potency is read from the fitted curve at half-maximal effect; % is scaled to controls: 0 for no effect and ±100 for the full control effect; nearly all actives have a fitted effect of over 20% in size
# Target sequence (P02791 2-175 limits assumed): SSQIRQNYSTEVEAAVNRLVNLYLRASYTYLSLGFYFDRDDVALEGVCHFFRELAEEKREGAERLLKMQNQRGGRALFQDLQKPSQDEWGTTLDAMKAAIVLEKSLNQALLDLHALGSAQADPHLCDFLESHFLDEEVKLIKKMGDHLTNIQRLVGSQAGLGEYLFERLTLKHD
#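 In PBS, apoferritin at 10 uM is loaded with 1-AMA from a 50% saturated solution. After 10 min of compound exposure at ambient temperature, reduced 535 nm fluorescence indicates probe displacement.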
# Nrf2 block: blocks Nrf2 signaling. A549 ARE-Fluc reporter, luciferase luminescence, 18-24 h. Potency, µM (titrated, usually from 46 µM), for inactives: top-dose activity change, negative = inhibition, usual class: inhibitors. 360,000 compounds, 2.1% hits. AID 504444; also: potency is read from the fitted curve at half-maximal effect; % is scaled to controls: 0 for no effect and ±100 for the full control effect; nearly all actives have a fitted effect of over 60% in size
#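 In this cell-based qHTS, ARE-driven firefly luciferase in A549 cells reports Nrf2 activity; the luminescent signal after BugLite lysis is the measured value, with a prior CellTiter-Fluor read for cell health.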
# A549 viability: counter-screen for Nrf2 inhibitors: cytotoxicity in A549 cells. A549 ARE-Fluc cells, CellTiter-Fluor viability, 18-24 h. 390,000 compounds, 0.16% hits. Potency, µM (top dose mostly 46 µM), for inactives: at the highest dose activity change, negative = cytotoxicity, actives largely listed as inhibitors. AID 504648; also: potency is read from the fitted curve at half-maximal effect; % is scaled to controls: 0 for no effect and ±100 for the full control effect
#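 A549 ARE_Fluc cells in 5% FBS OPTI-MEM were exposed to compounds in concentration-response for 18-24 h at 37 deg C. Viability was read by CellTiter-Fluor fluorescence (Ex 405/Em 525) after 30 min, before the luciferase read.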
# Nrf2 ARE act: activates Nrf2 signaling | 410,000 compounds, 0.31% hits | Potency, µM (doses to about 46.1 µM), for the others: at the highest dose activation, usual class: activators | AID 624171 | AREc32 ARE-luciferase reporter (MCF7-derived line), luminescence, 24 h; also: potency is read from the fitted curve at half-maximal effect; % of control where 0% means no effect; nearly all actives have a fitted effect of over 65% in size
#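 AREc32 cells carrying an ARE-driven firefly luciferase, 1000 cells/well in OPTI-MEM with 5% FBS, dosed after overnight attachment and incubated 24 hr at 37 deg C. Steady-Glo luminescence read after 30 min at RT.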
# Giardia kill: Giardia lamblia killing. activity change, % at 7.66 µM, hits read low. 340,000 compounds, 0.15% hits. Giardia lamblia trophozoite viability; in the data active = activity change below about -80%; inconclusive = between about -30% and that limit;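 also: parasites exposed to compound for two days anaerobically before the ATP read; % is scaled to controls: 0 for no effect and ±100 for the full control effect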
#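 Media and compound were dispensed first, then trophozoites at 100 cells/well; plates sat 48 hrs at 37 deg C without oxygen before ATP luminescence reagent was added and read after 15-30 min at room temperature.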
# mIDH1 inhibitor: blocks human mutant IDH1 R132H enzyme. IDH1-R132H enzyme, NADPH consumption, diaphorase/resazurin fluorescence. 390,000 compounds, 0.093% hits. O75874. Potency, µM (titrated, usually from 76.6 µM), without a hit: at the top dose activity change, negative = inhibition, most hits filed as inhibitors; also: potency is read from the fitted curve at half-maximal effect; % is scaled to controls: 0 for no effect and ±100 for the full control effect; nearly all actives have a fitted effect of over 65% in size
# Target sequence (O75874 whole entry R132H, stated change not applied): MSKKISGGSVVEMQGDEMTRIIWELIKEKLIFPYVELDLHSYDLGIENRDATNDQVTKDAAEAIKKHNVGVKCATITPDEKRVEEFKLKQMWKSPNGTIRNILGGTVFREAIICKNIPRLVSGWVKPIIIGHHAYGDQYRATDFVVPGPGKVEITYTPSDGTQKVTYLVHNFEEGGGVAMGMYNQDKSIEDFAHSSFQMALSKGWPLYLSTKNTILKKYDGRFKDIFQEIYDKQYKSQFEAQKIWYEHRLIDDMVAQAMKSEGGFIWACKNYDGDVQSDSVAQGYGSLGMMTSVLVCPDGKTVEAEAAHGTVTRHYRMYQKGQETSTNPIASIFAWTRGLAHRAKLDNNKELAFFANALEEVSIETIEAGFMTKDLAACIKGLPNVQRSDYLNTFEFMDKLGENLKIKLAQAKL
#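 IDH1-R132H (0.5 ug/mL) preincubated 30 min with compound, then NADPH (0.016 mM) and alpha-KG (2 mM) added; 80 min at RT, pH 7.5. Remaining NADPH coupled via diaphorase/resazurin to fluorescence (540/590 nm); concentration-response curves normalized to no-enzyme control.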
# Resorufin autofl: autofluorescence interference, mutant IDH1 hit counter-screen; Resorufin detection reagent fluorescence interference, cell-free; 750 tested, under 10 active; shares compounds with mIDH1 inhibitor; inhibition of signal, % at 51.2 µM;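 also: 0% = wells with normal resorufin and full inhibition = wells lacking resorufin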
# IDH1 WT: inhibits human wild-type IDH1, mutant selectivity check; shares compounds with mIDH1 inhibitor; WT IDH1 enzyme, NADPH diaphorase/resazurin fluorescence; Potency, µM (top dose mostly 115 µM), without a hit: at the top dose activity change, negative = inhibition, actives largely listed as inhibitors; 750 compounds, 9% hits; AID 623995;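 also: potency is read from the fitted curve at half-maximal effect; 0% = full WT IDH1 enzyme control and full inhibition = no enzyme wells; nearly all actives have a fitted effect of over 55% in size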
# Target sequence (O75874 whole entry, looked up): as the sequence (O75874 whole entry R132H, stated change not applied) above, with H132R counted along it
# IDH1 R132H conf: confirmation of human mutant IDH1 inhibitors. shares compounds with mIDH1 inhibitor. IDH1 R132H enzyme, NADPH diaphorase/resazurin fluorescence. Potency, µM (top dose mostly 76.6 µM), inactives show top-dose activity change, negative = inhibition, hits mostly inhibitors. 750 compounds, 83% hits. AID 624002; also: potency is read from the fitted curve at half-maximal effect; nearly all actives have a fitted effect of over 50% in size
# Numbers without * were called inactive; ? = inconclusive; · = no result shown; ! = a repeat was not active; [ ] = remark or other dose. Unless noted, calls follow the shape of the dose curve; as a rule, active = well fitted curve in the direction sought with a large enough effect; inconclusive = small, poorly fitted or top-dose-only effect, or another doubt; inactive = no such curve, though single readings can be large; an effect the other way counts as inactive or inconclusive.
SMILES,Anesthetic bind,Nrf2 block,A549 viability,Nrf2 ARE act,Giardia kill,mIDH1 inhibitor,Resorufin autofl,IDH1 WT,IDH1 R132H conf
Cc1c(/C=N/NC(=O)c2cc(=O)[nH]c(=O)[nH]2)c2ccccn2c1C(=O)c1ccccc1,-3%,-20%,-11%,-1%,6,?,-2,?,14µM*
Cc1cc(C)cc(N(CC(=O)Nc2ccc(C(F)(F)F)cc2)S(=O)(=O)c2c(C)[nH]c(=O)[nH]c2=O)c1,?,8%,3%,0%,-10,10µM*!,8,45µM*,32µM*
CCOc1ccc2c(c1)C(c1cccs1)=NNC(c1cccnc1)=N2,-12%,-7%,-3%,0%,-15,1%,·,·,·
Cc1ccc2c(c1)Oc1ccc(NC(=O)CCl)cc1C(=O)N2,-4%,-23%,2%,?,-11,13µM*,-2,71µM*,6.3µM*
c1ccc(C2=Nn3c(nnc3-c3cc(-c4ccccc4)n[nH]3)SC2)cc1,?,·,-8%,12%,-3,?,-13,?,20µM*
CCNC(=S)N1CCN(c2ccc([N+](=O)[O-])cc2)CC1,?,?,?,0%,-14,0%,·,·,·
CCC[C@@H]1C[C@@]1(CCC)[C@@H](NP(=O)(c1ccccc1)c1ccccc1)c1ccc(C(=O)OC)cc1,-15%,?,?,3%,-16,?,-3,-4%,22µM*
COC(=O)c1c(NC(C)=O)sc(Cc2ccccc2)c1C,?,-8%,9%,2%,2,?,-6,5%,50µM*
COc1c(OC(C)=O)ccc(/C=C/c2ccc3ccccc3n2)c1[N+](=O)[O-],?,15%,-16%[1.84 µM],-1%,4,?,-15,2%,32µM*
COc1ccc(-c2oc3ncnc(NCCN4CCOCC4)c3c2-c2ccc(OC)cc2)cc1,-20%,-14%,1%,0%,6,-6%,·,·,·
COc1ccccc1C(=O)NNC(=O)c1cccc(Cl)c1,-1%,?,5%,?,0,4%,·,·,·
CC1(C(=O)NS(=O)(=O)c2cccc(Cl)c2)CCN1C(=O)C/C=C/c1ccccc1 (stereo unspecified),·,·,·,0%,·,·,·,·,·
C=C1CC(Cn2cc(Br)c(=O)[nH]c2=O)(c2ccc(-c3ccccc3)cc2)OC1=O (stereo unspecified),·,?,?,?,-2,?,·,·,·
CCCOC(=O)CSC1=C(C#N)C(c2ccccc2OC)C(C#N)C(=O)N1 (stereo unspecified),-16%,10%,0%,0%,14,?,6,91%,45µM*
C[C@H]1CN([C@@H](C)CO)C(=O)CCCn2nncc2CO[C@H]1CN(C)S(=O)(=O)c1ccc(Oc2ccccc2)cc1,·,·,·,0%,·,?,2,2%,?
CCC1Cc2[nH][nH]c(=O)c2C(CC)O1 (stereo unspecified),·,·,·,-2%,·,·,·,·,·
CCOc1ccccc1C1CC(=O)Nc2cc3c(cc21)OCCO3 (stereo unspecified),-14%,?,?,0%,27,6%,·,·,·
COc1cc2c(c3oc(-c4ccccc4)cc(=O)c13)C=CC(C)(C)O2,?,?,-5%,0%,?,40µM*,-11,28µM*,22µM*
COc1ccc(N(C(=O)c2cnccn2)C(C(=O)NC2CCCCC2)c2ccccc2)cc1 (stereo unspecified),0%,9%,0%,1%,-3,?,-8,3%,35µM*
CO[C@@H]1/C=C\CC(=O)N[C@@H](C)C(=O)OC[C@@H](OC)[C@H](C)/C=C\CC(=O)OC[C@H]1C,-2%[15.3 µM],·,·,·,·,·,·,·,·
COc1ccc(Nc2nc(Nc3ccc(OC)cc3OC)nc(N3CCOCC3)n2)c(OC)c1,-10%,-25%,9%,?,·,15%,·,·,·
COc1ccc(CNc2ccccc2C(=O)NCc2ccccc2)cc1COc1ccc(NC(C)=O)cc1,·,?,-1%,·,9,·,·,·,·
COc1ccccc1CNC(=O)c1[nH]c(C)c(C(C)=O)c1C,4%,-14%,1%,3%,1,-8%,·,·,·
CC(C)=CCc1c(O)cc(O)c2c(=O)c3c(CC=C(C)C)c(O)ccc3oc12,·,?,-17%,-2%,-2,45µM*,4,6%,40µM*
CCOc1ccc(C(=O)Nc2ccc(-c3nc4cc(C(C)C)ccc4o3)cc2)cc1Cl,-2%,-27%,-4%,4%,·,-9%,·,·,·
SMILES,Anesthetic bind,Nrf2 block,A549 viability,Nrf2 ARE act,Giardia kill,mIDH1 inhibitor,Resorufin autofl,IDH1 WT,IDH1 R132H conf
Cc1cc(C)c(C)c(S(=O)(=O)N2CCN(S(=O)(=O)c3ccc4c(c3)OCCO4)CC2)c1C,·,-12%,0%,·,·,·,·,·,·
CNC(=O)/C(C#N)=C/c1c(N(Cc2ccccc2)Cc2ccccc2)nc2c(C)cccn2c1=O,-16%,26µM*,?,4%,3,52µM*,-1,2%,14µM*
CC(=O)N1CCc2c(sc3c2c(=O)n(-c2ccc(C)cc2)c(=O)n3Cc2c(F)cccc2Cl)C1,?,?,-13%,-1%,·,?,3,35µM*,22µM*
Cc1ccc(O)c(-n2nc3ccccc3n2)c1,-17%,11%,1%,4%,4,-9%,·,·,·
COC(=O)c1nnn(CC(=O)Nc2cc(F)ccc2F)c1C(=O)OC,?,24%,3%,-1%,·,20%,·,·,·
CSCC[C@@H]1NC(=O)[C@@H](NC(=O)[C@H](CCCNC(=N)N)NC(=O)[C@H](CC(C)C)NC(=O)[C@H](CCSC)NC(=O)[C@H](CC(=O)O)NC(=O)[C@H](Cc2ccccc2)NC(=O)[C@@H](N)CC(=O)O)CSSC[C@@H](C(=O)N[C@@H](Cc2c[nH]c3ccccc23)C(=O)N[C@@H](CCC(N)=O)C(=O)N[C@@H](Cc2ccc(O)cc2)C(=O)O)NC(=O)[C@@H]2CCCN2C(=O)[C@H](CCCNC(=N)N)NC(=O)[C@H](Cc2ccccc2)NC(=O)[C@H](C(C)C)NC(=O)[C@H](CCCNC(=N)N)NC(=O)CNC(=O)[C@H](CC(C)C)NC1=O,-13%,·,·,·,·,·,·,·,·
